# The panel holds about 79,000 compounds, 15% with a hit somewhere; the sample as a whole holds those more often. Unmarked numbers belong to inactive results. Rule as the data show it: active = growth inhibition above about 70%; inactive = the rest.
# Test: NCI Yeast Anticancer Drug Screen. Data for the rad50 strain (AID 155);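 also: 0% = growth of vehicle-only cultures of the same strain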
# Details: S. cerevisiae rad50 strain growth inhibition; at 50.0 µM; active compounds read high
# Protocol: Growth inhibition of yeast strains with defined genetic alterations is measured as a screen for potential anti-cancer activity. Selected strains with alterations in DNA damage repair or cell cycle control were exposed to compounds and growth inhibition was measured relative to vehicle treated controls. The strain used in this assay is rad50
row,SMILES,growth inhibition
1,COc1cc(N)c2ncccc2c1Cl,17.6%
2,C=CCC(OC(C)=O)c1ccc(C(C)C)cc1 (stereo not given),4%
3,NCC(O)C(O)C(O)C(O)CO (stereo not given),13.2%
4,COc1ccc2c(ccc[n+]2C)c1,19.6%
5,Cc1ccc(C(C)C)c(OCC(=O)O)c1,15.4%
6,Nc1ncnc(Nc2ccccc2)n1,-6.05%
7,COC1CC(OC(=O)c2ccc([N+](=O)[O-])cc2)C(COC(=O)c2ccc([N+](=O)[O-])cc2)O1 (stereo not given),9.45%
8,C/C(O)=C(/C=N\C(=S)Nc1ccc(S(=O)(=O)Nc2nccs2)cc1)C(=O)Nc1ccccc1C,-14.3%
9,C=CCC(O)C=C (stereo not given),10.3%
10,C=CC(C)(C)n1cc(C2=C(O)C(=O)C(c3cn(C(C)(C)C=C)c4ccccc34)=C(O)C2=O)c2ccccc21,-1.6%
11,COC1C(=O)CCC2(CO2)C1(O)C1(C)OC1CCC(C)C (stereo not given),-27.1%
12,CS(=O)CC(=N\O)/C(CS(C)=O)=N\O (stereo not given),9.7%
13,CCOP(=O)(NC(c1ccccc1)c1ccccc1)OCC,21.9%
14,CN(CCCN(C)CCC1CCCCC1)CCC1CCCCC1,11.2%
15,Clc1ccc(C(SCc2ccccc2)SCc2ccccc2)cc1,-41.4%
16,CC(C)=CCC[C@@H](C)[C@H]1CC[C@@]2(C)C3=C(CC[C@]12C)[C@@]1(C)CC[C@H](O)C(C)(C)[C@@H]1CC3,12.7%
17,C#CCSc1nnnn1-c1ccccc1,-0.6%
18,CC(=O)N(C(C)=O)c1ccc(C)cc1,-13.7%
19,CC(C)(CC(=O)O)CC(=O)O,14.4%
20,CC(CO)(CO)C(=O)O,4.35%

row,SMILES,growth inhibition
1,O=C1C=CC(=O)C2=C1CCCC2,17.1%
2,OC(CCN1CCCCC1)(c1ccccc1)c1ccccc1,-29.6%
3,O=C(N/N=C\c1ccc(Cl)cc1Cl)c1ccncc1,1%
4,C[n+]1cc2cc3c(cc2c2ccccc21)OCO3,23.5%
5,Cc1ccc(C2CCCCC2)cc1Br,5.7%
6,C/C(=N\N=C(/C)c1cccc([N+](=O)[O-])c1)c1cccc([N+](=O)[O-])c1,-5.75%
7,CC(=O)NNC(=S)N/C=C/c1c(C)ccc([N+](=O)[O-])c1[N+](=O)[O-],-24.5%
8,CC(=O)Nc1ncc(S(=O)(=O)c2ccc([N+](=O)[O-])cc2)s1,-28.1%
9,CCCc1cccc(CCC)c1NC(=O)Nc1cc(Cl)cc(Cl)c1,37.5%
10,CC(C)OCC(CCl)OC(=O)Nc1ccccc1 (stereo not given),49.1%
11,O=S(=O)(O)c1cccc2cccnc12,4.3%
12,COc1ccc(C2CCCCC2=O)cc1 (stereo not given),-17.2%
13,CCC(C)c1c(N)n(S(=O)(=O)c2ccc(C)cc2)oc1=O (stereo not given),-25.2%
14,CC1CN(CCO)CC(C)O1 (stereo not given),-14.1%
15,C1CCc2onc(-c3noc4c3CCCCC4)c2CC1,-9.45%
16,CSCCC(NC(=O)C(Cl)Cl)C(=O)O (stereo not given),-31.6%
17,COc1cc(OC)c(NC(=O)C(Sc2nc(C)cc(C)c2C#N)c2ccccc2)cc1Cl (stereo not given),-6.3%
18,S=c1nc(-c2ccccn2)c(-c2ccccn2)n[nH]1,-11%
19,Nc1cc(F)ccc1[N+](=O)[O-],-13.2%
20,NNc1ncccn1,6.45%

# — PubChem BioAssay (NCI)
